Data on eight compounds can be found in PubChem BioAssay (NCATS).

Experiment [1] in a line: qHTS profiling for inhibitors of Plasmodium falciparum (3D7) proliferation (AID 743322).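 Further: infected erythrocytes exposed to compound for 72 h before lysis; 100% = DMSO vehicle wells and 0% = 0.29 µM artemisinin.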 The settings on record: P. falciparum 3D7 proliferation; at 28.7 µM (top of the series) unless noted. The procedure, abridged: (§1)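 Erythrocytes infected with P. falciparum (0.3% parasitemia, 2.5% hematocrit) incubated with compounds 72 h at 37 C, 5% CO2. Lysis with saponin/Triton buffer containing SYBR Green I, overnight at room temperature in the dark; DNA fluorescence (485/535 nm) normalised to 0.29 uM artemisinin and DMSO.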

Experiment [2] can be described thus: qHTS profiling for inhibitors of Plasmodium falciparum (HB3) proliferation (AID 743324; active means well fitted curve in the direction sought with a large enough effect; an effect the other way counts as inactive or inconclusive;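 further: 100% = DMSO vehicle wells and 0% = artemisinin-treated control wells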). The note with it: Plasmodium falciparum HB3 blood-stage proliferation; at 28.7 µM (top of the series) unless noted. The gist of the method:
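P. falciparum HB3 grown in erythrocytes (0.3% parasitemia, 2.5% hematocrit final) with compound for 72 h at 37 C, 5% CO2. Parasite DNA detected by SYBR Green after saponin/triton lysis overnight; normalized to 0.29 uM artemisinin and DMSO.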

A short description of experiment [3]: qHTS profiling of the MIPE4 collection as inhibitors of Plasmodium falciparum (3D7) proliferation (AID 743344).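 Further: scaled between DMSO vehicle wells and 0.29 µM artemisinin as full inhibition.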 The settings on record: P. falciparum 3D7 in erythrocytes, SYBR Green DNA fluorescence, 72 h; at 28.5 µM (top of the series) unless noted. The procedure, abridged:
as §1
(Quantitative high-throughput screening tests each substance at several concentrations.)

Experiment [4] can be described thus: qHTS profiling of the MIPE4 collection as inhibitors of Plasmodium falciparum (DD2) proliferation (AID 743345). The note with it: P. falciparum Dd2 in erythrocytes, SYBR Green DNA, 72 h; at 28.5 µM (top of the series) unless noted. The gist of the method:
as §1

The nature of experiment [5]: qHTS profiling of the MIPE4 collection as inhibitors of Plasmodium falciparum (DD2) proliferation (Rep 2) (AID 743346). The note with it: P. falciparum Dd2 in erythrocytes, SYBR Green DNA, 72 h; at 28.5 µM (top of the series) unless noted. The gist of the method: as §1
Experiment [6] is described as follows: qHTS profiling of the MIPE4 collection as inhibitors of Plasmodium falciparum (HB3) proliferation (AID 743347).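 Further: plate controls were DMSO vehicle wells for no effect and artemisinin wells for full effect.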 The settings on record: P. falciparum HB3 in erythrocytes, SYBR Green DNA, 72 h; at 28.5 µM (top of the series) unless noted. The gist of the method:
as §1

A short description of experiment [7]: High-throughput drug toxicity screening in the BPDCN cell line Gen2.2 (AID 1224824).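 Further: cells exposed to compounds for 48 h before reading.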 The note with it: Gen2.2 BPDCN cells; at 45.8 µM (top of the series) unless noted. The gist of the method: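 Seed 500 exponentially growing Gen2.2 cells/well; add compounds by pin tool; incubate 48 h, 37 °C, 5% CO2; add CellTiter-Glo, 15 min RT; read luminescence. % activity vs DMSO (100%) and bortezomib (0%).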

Experiment [8] is described as follows: High-throughput drug toxicity screening in the BPDCN cell line Cal-1 (AID 1224825). The settings on record: Cal-1 BPDCN cell viability, qHTS; at 45.8 µM (top of the series) unless noted. The gist of the method: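 500 Cal-1 cells/well, RPMI + glutamine + 10% FBS (phenol red-free); cpd added by pin tool; 48 h, 37C, 5% CO2; CTG 15 min RT, lumi read. Normalised: DMSO 100%, bortezomib 9.2 uM 0%.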

A short description of experiment [9]: qHTS assay for measurement of the activity of small molecule inhibitors on Zika virus induced Caspase-3 activity in human iPSC derived neural progenitor cells (hNPCs) (AID 1224857; active means well fitted curve in the direction sought with a large enough effect; an effect the other way counts as inactive or inconclusive; further: % of control where 0% means no effect; nearly all actives have a fitted effect of over 65% in size). The procedure, abridged:
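After overnight (16–20 h) culture at 350 cells/well, hNPCs get compound, then ZIKV 2 FFU/cell one hour later. Six hours on, Caspase-Glo 3/7 is added and luminescence measured.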

The nature of experiment [10]: qHTS assay for measurement of the activity of small molecule inhibitors on Zika virus induced Caspase-3 activity in human astrocytoma cells (AID 1224859; active means well fitted curve in the direction sought with a large enough effect; an effect the other way counts as inactive or inconclusive;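 further: plate controls were ZIKV-infected untreated cells for no effect and uninfected cells for full effect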). The gist of the method: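 Inhibition of Zika-induced caspase-3/7 activity: SNB-19 cells, 1 h compound pretreatment, ZIKV 2 FFU/cell for 6 h at 37 C, Caspase-Glo luminescence read-out.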
Experiment [11] in a line: qHTS Screen of the MIPE 4.0 Collection Against Ewings Sarcoma (RDES) (AID 1259252; active means well fitted curve in the direction sought with a large enough effect; an effect the other way counts as inactive or inconclusive; further: nearly all actives have a fitted effect of over 35% in size; further: potency means the concentration at half of the fitted maximal effect). The procedure, abridged: (§2)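 CellTiter-Glo luminescence after 48 h compound exposure (titration) gave viability; percent activity used DMSO-treated cells as no inhibition and medium-only wells as full inhibition. Cells grown in RPMI/5% FBS, dosed 4 h post-seeding.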
The nature of experiment [12]: qHTS Screen of the MIPE 4.0 Collection Against Ewings Sarcoma (TC32) (AID 1259256; active means well fitted curve in the direction sought with a large enough effect; an effect the other way counts as inactive or inconclusive; further: nearly all actives have a fitted effect of over 45% in size; further: potency means the concentration at half of the fitted maximal effect). The gist of the method:
as §2

Experiment [13] in a line: qHTS profiling for inhibitors of Plasmodium falciparum (DD2) proliferation (AID 743323). The note with it: lower = more inhibition; at 28.7 µM (top of the series) unless noted. The procedure, abridged: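 P. falciparum Dd2-infected erythrocytes (0.3% parasitemia, 2.5% hematocrit) exposed 72 h at 37 C, 5% CO2. Lysis with SYBR Green, overnight at room temperature, fluorescence 485/535 nm; normalized to 0.29 uM artemisinin and DMSO.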

A short description of experiment [14]: qHTS Screen of the MIPE 4.0 Collection Against Ewings Sarcoma (EW8) (AID 1259255; active means well fitted curve in the direction sought with a large enough effect; an effect the other way counts as inactive or inconclusive;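 further: 100% = DMSO-treated cells and 0% = medium-only wells without cells; nearly all actives have a fitted effect of over 35% in size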). The gist of the method:
as §2

Experiment [15] can be described thus: qHTS Screen of the MIPE 4.0 Collection Against Ewings Sarcoma (TC71) (AID 1259253; active means well fitted curve in the direction sought with a large enough effect; an effect the other way counts as inactive or inconclusive; further: nearly all actives have a fitted effect of over 40% in size; further: potency means the concentration at half of the fitted maximal effect). The procedure, abridged: as §2
Experiment [16] in a line: Identifying Small Molecule Inhibitors of Pancreatic Cancer Stem Cells (A2780, Spheroid) (AID 1259357; active means well fitted curve in the direction sought with a large enough effect; an effect the other way counts as inactive or inconclusive;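 further: spheroids pre-formed over 14 days in stem cell medium on hydrogel; potency means the concentration at half of the fitted maximal effect; compound exposure lasted 48 h before the ATP luminescence read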). The settings on record: Potency: A2780 spheroid viability. The gist of the method: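 Spheroids grown 14 days in stem cell media on nonadherent hydrogel before screening; cells attached 4 h, then compound exposure 48 h at 37C, 5% CO2. CellTiter-Glo luminescence normalized to DMSO (no inhibition) and no-cell wells (full inhibition).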

Inconclusive results are not listed. The source made the active and inactive calls. Unless noted, how the calls were made is not given here.

`CCOc1cc(C(=O)Nc2ccc(Cl)c(-c3nc4ccccc4[nH]3)c2)cc(OCC)c1OCC`: the remaining parasite growth % (stronger effect = lower value) in experiment [1] was found to be 1.56%. Also, the remaining proliferation (% of control), lower = more inhibition in experiment [2] was determined as 0.587%. The parasite growth, % of DMSO control in [3] was found to be 5.5%. Also, in experiment [4], the parasite growth remaining, % of DMSO control (lower = more inhibition) was found to be 58.5%. In experiment [5], the parasite growth, % of control (lower = inhibition) was found to be 17%. The same compound yielded a growth, % of control in experiment [6] of 7.25%. In addition, the cell viability, % of control (lower = more cytotoxic) in [7] worked out at 0.788%. Also, in [8], the viability (% of control) is 43.8%. Moreover, the Potency result in experiment [9] and in experiment [10] was “inactive” each time. The figures for the Potency in experiment [11] and in experiment [12] were 14.8 µM (active) and 20.9 µM (active), respectively.
Turning to `CCCn1c(=O)c2[nH]c(C34CC5CC3C[C@@H](C5)C4)nc2n(CCC)c1=O`, the remaining parasite growth % (stronger effect = lower value) in experiment [1] is 89.8%. The activity, percent of control in experiment [13] amounted to 85.1%. Further, the remaining proliferation (% of control), lower = more inhibition in experiment [2] was found to be 59.4%. The parasite growth, % of DMSO control in [3] came to 16.5%. For the same compound, the parasite growth remaining, % of DMSO control (lower = more inhibition) in experiment [4] came out at 77.4%. This compound also came in with a parasite growth, % of control (lower = inhibition) in experiment [5] of 17.3%. Besides, the growth, % of control in experiment [6] was determined as 5.74%. In addition, the cell viability, % of control (lower = more cytotoxic) in experiment [7] came to 214%. For the same compound, in experiment [8], the viability (% of control) is 125%. The Potency result in [9] and in [10] was “inactive” throughout.
For the compound `COc1c(Cl)cc2c([nH]c3cnccc32)c1NC(=O)c1cccnc1C`, the remaining parasite growth % (stronger effect = lower value) in experiment [1] was determined as 107%. In addition, in experiment [13], the activity, percent of control stood at 108%. In addition, in experiment [2], the remaining proliferation (% of control), lower = more inhibition is 86.1%. Moreover, in experiment [3], the parasite growth, % of DMSO control was 19.9%. This compound also gave a parasite growth remaining, % of DMSO control (lower = more inhibition) in experiment [4] of 72.7%. For the same compound, in experiment [5], the parasite growth, % of control (lower = inhibition) came to 25.5%. Besides, in [7], the cell viability, % of control (lower = more cytotoxic) is 41.9%. The viability (% of control) in experiment [8] was 77.1%. Also, the Potency result in [9] and in experiment [10] was “inactive” in each case. In experiment [11], the Potency is 0.59 µM (active).
`Cc1cc(C=c2sc3nc4ccccc4n3c2=O)c(C)n1-c1ccccc1`: the remaining parasite growth % (stronger effect = lower value) in [1] came to 37.9%. In addition, the activity, percent of control in [13] came to 101%. Moreover, in experiment [2], the remaining proliferation (% of control), lower = more inhibition came out at 116%. Moreover, the parasite growth, % of DMSO control in experiment [3] came to 84.9%. The compound also had a parasite growth remaining, % of DMSO control (lower = more inhibition) in experiment [4] of 93.2%. The same compound registered a parasite growth, % of control (lower = inhibition) in experiment [5] of 73%. Moreover, the growth, % of control in [6] turned out to be 424%. The cell viability, % of control (lower = more cytotoxic) in experiment [7] amounted to 74.1%. The viability (% of control) in [8] was found to be 103%. The Potency entry in experiment [10], in experiment [11] and in experiment [14] was “inactive” each time.
Consider `Cc1ccc(-n2nc(C(C)(C)C)cc2NC(=O)Nc2ccc(OCCN3CCOCC3)c3ccccc23)cc1`, for which the remaining parasite growth % (stronger effect = lower value) in [1] turned out to be 24.3%. Further, the remaining proliferation (% of control), lower = more inhibition in experiment [2] came to 5.8%. The same compound registered a parasite growth, % of DMSO control in [3] of 29.4%. The compound also came in with a parasite growth remaining, % of DMSO control (lower = more inhibition) in experiment [4] of 84.5%. This compound returned a parasite growth, % of control (lower = inhibition) in experiment [5] of 31.6%. Also, the cell viability, % of control (lower = more cytotoxic) in [7] came to 240%. The viability (% of control) in experiment [8] stood at 64.8%. The Potency result in [10] is “inactive”. For the same compound, the Potency in experiment [11] was 29.6 µM (active); in experiment [15], 20.9 µM (active); in experiment [12], 20.9 µM (active).
For the compound `CCC(C)n1ncn(-c2ccc(N3CCN(c4ccc(OC[C@H]5CO[C@](Cn6cncn6)(c6ccc(Cl)cc6Cl)O5)cc4)CC3)cc2)c1=O` (stereo not given in full), in experiment [1], the remaining parasite growth % (stronger effect = lower value) came out at 3.74%. In experiment [13], the activity, percent of control came out at 7.7%. For the same compound, the remaining proliferation (% of control), lower = more inhibition in [2] was determined as 2.67%. In addition, the parasite growth, % of DMSO control in [3] came to 5.41%. The compound further showed a parasite growth remaining, % of DMSO control (lower = more inhibition) in experiment [4] of 8.47%. In addition, the parasite growth, % of control (lower = inhibition) in experiment [5] came to 37.4%. Moreover, the cell viability, % of control (lower = more cytotoxic) in [7] stood at 92.6%. Moreover, the viability (% of control) in [8] is 93.9%. In addition, the Potency result in experiment [9], in experiment [10], in [15], in [14] and in experiment [12] was “inactive” in each case. The Potency in experiment [16] was 4.69 µM (active).
On to `CCOC(=O)N[C@@H]1CC[C@@H]2[C@@H](C1)C[C@H]1C(=O)O[C@H](C)[C@H]1[C@@H]2C=Cc1ccc(-c2cccc(F)c2)cn1`, for which, in experiment [1], the remaining parasite growth % (stronger effect = lower value) stood at 1.23%. Further, the activity, percent of control in [13] amounted to 7.47%. Further, the remaining proliferation (% of control), lower = more inhibition in experiment [2] stood at 0.902%. The parasite growth, % of DMSO control in experiment [3] was 7.63%. In addition, in experiment [4], the parasite growth remaining, % of DMSO control (lower = more inhibition) turned out to be 45%. Moreover, the parasite growth, % of control (lower = inhibition) in experiment [5] turned out to be 22%. The compound further showed a growth, % of control in experiment [6] of 5.21%. In addition, in experiment [7], the cell viability, % of control (lower = more cytotoxic) is 14.3%. For the same compound, the viability (% of control) in [8] worked out at 20%. In addition, the Potency entry in experiment [9] and in experiment [10] was “inactive” throughout. The Potency in experiment [15] is 20.9 µM (active); in experiment [12], 18.7 µM (active).
Consider `O=C(Nc1ccc(F)c(C(F)(F)F)c1)Nc1nnc(-c2ccncc2)s1`, for which, in experiment [1], the remaining parasite growth % (stronger effect = lower value) came to 94.5%. In addition, the activity, percent of control in [13] stood at 90%. Moreover, the remaining proliferation (% of control), lower = more inhibition in experiment [2] came to 67.6%. For the same compound, the parasite growth, % of DMSO control in experiment [3] came out at 19.3%. In experiment [4], this compound had a parasite growth remaining, % of DMSO control (lower = more inhibition) of 14.4%. This compound had a parasite growth, % of control (lower = inhibition) in experiment [5] of 25.2%. Also, the growth, % of control in experiment [6] worked out at 4.4%. The cell viability, % of control (lower = more cytotoxic) in experiment [7] was 131%. For the same compound, the viability (% of control) in experiment [8] was 101%. The Potency entry in experiment [9] and in experiment [10] was “inactive” each time.
